phage Ecoli inh: growth loss of phage-infected E. coli, primary screen, RecBCD inhibitor project, absorbance, with phage, HTS; inhibition, % at 11.9 µM; 360,000 compounds, 0.26% hits; AID 651602, 2012; in the data active = inhibition above about 11%
E coli growth-1: E. coli V3065 growth inhibition, primary screen, counter-screen for AddAB inhibitor project, absorbance, OD600; inhibition, % at 11.9 µM; AID 449728, 2010; 330,000 compounds, 0.27% hits; 18 h;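 active = inhibition above the campaign's mean inhibition across all tested compounds plus 3 SD, cut at about 9.9% in these data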;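 also: uninfected addAB+ strain grown without phage in ampicillin broth; 0% = DMSO wells and 100% = ciprofloxacin 0.95 µg/ml wells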
Tat transport: E. coli Tat export inhibitors, primary screen, MC4100, TorA-mCherry reporter, fluorescence, single point; inhibition, % at 10 µM; 340,000 compounds, 0.036% hits; AID 488895, 2010;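 active = mean replicate inhibition at least 50% and at least half of replicates individually reaching 50%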;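 also: exported cargo escapes ClpAP degradation while cytoplasmic cargo is degraded and loses fluorescence; 0% = median of neutral control wells and 100% = median of NaSCN control wells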
E coli growth-2: E. coli growth inhibition, primary screen, OD600; 330,000 compounds, 0.21% hits; Escherichia coli growth, 23 h; active compounds read low; AID 1053175, 2014; OD600 absorbance (concentration not given with the values);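 active = OD600 absorbance below the run mean of sample wells minus 3.6 SD, in any replicate, cut at about 0.56 in these data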
AddAB inh: growth inhibition of E. coli expressing H. pylori AddAB, primary screen, AddAB inhibitor project, absorbance; inhibition, % at 11.9 µM; 330,000 compounds, 0.29% hits; in the data active = inhibition above about 12%;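 also: 0% = vehicle wells of infected cells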
AddAB conf: growth loss of phage-infected E. coli expressing H. pylori AddAB, confirmation, AddAB inhibitor project, absorbance, E. coli V3065, T4 phage, triplicate. shares compounds with AddAB inh. OD; T4 phage with gene 2 nonsense mutations. inhibition, % at 11.9 µM. 880 compounds, 64% hits. AID 488942, 2010;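 active = mean inhibition above a set limit taken from the earlier primary screen, cut at about 13% in these data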;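 also: higher means less bacterial growth since AddAB block lets phage replicate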
RecBCD counter: growth loss of RecBCD+ E. coli with mutant T4 phage, counter-screen for AddAB inhibitor project, absorbance, V66 E. coli; shares compounds with AddAB inh; OD growth; inhibition, % at 11.9 µM; 880 compounds, 73% hits;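 active = mean inhibition above the mean of solvent-only control wells plus 3 SD, cut at about 4% in these data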;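 also: optical density read after an 18 h incubation at 37 °C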
Bact viability: bacterial viability inhibition counter-screen, confirmation, counter-screen for AddAB inhibitor project, absorbance | shares compounds with AddAB inh | absorbance (AddAB counterscreen) | inhibition, % at 11.9 µM | 880 compounds, 35% hits | AID 488956, 2010; in the data active = inhibition above about 25%
* = called active by the depositor; ? = inconclusive; · = not tested or not shown. This is a sample that favours compounds with a hit; in the whole collection about 0.5% have one here.

SMILES	phage Ecoli inh	E coli growth-1	Tat transport	E coli growth-2	AddAB inh	AddAB conf	RecBCD counter	Bact viability
CC(C)C(NS(=O)(=O)c1ccccc1)C(=O)OCC(=O)NC(=O)c1cccn1C (centres undefined)	·	·	·	0.67	·	·	·	·
CC1CN(C(C)CO)C(=O)c2cccc(NC(=O)Nc3ccc4c(c3)OCO4)c2OC1CN(C)Cc1ccc(-c2ccccc2)cc1 (centres undefined)	·	·	·	0.74	·	·	·	·
CCc1ccc[n+](-c2[nH]c(=O)sc2C=NNC([S-])=Nc2ccccc2)c1	·	·	·	0.69	·	·	·	·
Nc1ccccc1SCc1cn2cccnc2n1	3	1	0	0.73	3	·	·	·
C=CCC(CC(=O)N(CCO)Cc1ccccc1)C(=O)NC(COC(=O)C(CC=C)CC(=O)OC(C)(C)C)Cc1c[nH]c2ccccc12 (centres undefined)	·	·	·	0.69	·	·	·	·
NC1C2CN(c3nc4c(cc3F)c(=O)c(C(=O)O)cn4-c3ccc(F)cc3F)CC12 (centres undefined)	·	98*	109*	0.044*	100*	99*	100*	101*
CCC(=O)NC(c1ccccc1OC)c1ccc2cccnc2c1O (centres undefined)	·	24*	-8	0.66	28*	18*	23*	15
CCN1CCN(C2=C(NS(=O)(=O)c3ccc(Br)cc3)C(=O)c3ccccc3C2=O)CC1	7	11*	-7	0.7	14*	3	2	-2
COc1ccccc1/C=C1\SC(=S)N(CCC(=O)NNC(=O)c2ccccc2O)C1=O	·	18*	0	0.75	20*	15*	19*	14
CC(C)(C)OC(=O)CNC(=O)c1[nH]cnc1C(=O)NC(CCCCNC(=O)OC(C)(C)C)C(=O)OC(C)(C)C (centres undefined)	·	·	·	0.67	·	·	·	·
CCOc1ccc(Cc2onc3c2C(=O)CCC3)cc1OCC	3	97*	6	0.71	99*	-1	0	0
CCOc1ccc(CN(C)Cc2cc(=O)oc3cc(C)c(Cl)cc23)cc1	2	15*	3	0.69	20*	-1	-1	-3
CSC(=S)N/N=C/c1ccc(N(C)C)cc1	3	7	5	·	16*	53*	7.4*	30*
COc1ccc(OC)c(C2CC(=O)C(C)C(c3cc(OC)ccc3OC)N2)c1 (centres undefined)	2	11*	4	0.69	13*	-4	-1	0
COc1ccc(Cl)cc1NS(=O)(=O)c1c(C)nc2sccn2c1=O	3	-1	4	0.75	3	·	·	·
O=C(Nc1ccc(N2CCOCC2)cc1)c1ccc([N+](=O)[O-])o1	8	13*	-3	0.61	16*	69*	8.5*	20
CCOC(=O)N/N=C(/C)c1ccc([N+](=O)[O-])o1	8	30*	-14	·	32*	101*	13*	39*
CCOC(=O)CN=C1CC(C)(C)CC2=C1Sc1ncnc(N(C)C)c1N2	·	43*	-4	0.71	20*	1	1	-1
COc1cc(NS(=O)(=O)c2ccc(NC(=O)C=Cc3cccc([N+](=O)[O-])c3)cc2)ncn1	·	·	·	0.75	·	·	·	·
CCn1cc(C(=O)NCCC(C)C)c(=O)c2cc(F)c(N3CCN(C(=O)c4ccco4)CC3)cc21	3	16*	3	0.15*	26*	99*	2	36*
CCCCn1c(=O)[nH]c2ccccc21	2	7	-7	0.69	14*	-3	0	-3
CC(=O)N1N=C(c2cccc(NS(C)(=O)=O)c2)CC1c1cccs1 (centres undefined)	3	-2	-6	0.68	0	·	·	·
COc1cc(NC(=O)c2cc(C3CC3)on2)c(OC)cc1Cl	-1	77*	7	0.76	98*	-2	2	0
CC(C)Cc1ccc(CN2CCCC(NC(=O)c3ccnn3C)C2)cc1 (centres undefined)	1	-1	9	0.66	0	·	·	·
COc1ccc(CC2CN3C(=NCC3Cc3ccccc3)N2CCNC(=O)c2ccc(C)c(Br)c2)cc1 (centres undefined)	·	·	·	0.64	·	·	·	·
SMILES	phage Ecoli inh	E coli growth-1	Tat transport	E coli growth-2	AddAB inh	AddAB conf	RecBCD counter	Bact viability
Cc1ccccc1-c1nc(CN2CCC(C(=O)O)CC2)c(C)o1	1	6	?	0.7	20*	4	1	-3
CCOC(=O)c1[nH]c2ccccc2c1NC(C)=O	6	-3	-6	0.73	-3	·	·	·
CC1CN(C(C)CO)C(=O)c2cc(NS(=O)(=O)c3cn(C)cn3)ccc2OC1CN(C)C(=O)Nc1ccc(C(F)(F)F)cc1 (centres undefined)	·	·	·	0.67	·	·	·	·
Cc1cccc(N(C)S(=O)(=O)c2cccc3nsnc23)c1	3	-2	0	0.71	14*	0	1	-1
CCN(CC)CCCNC(=O)c1cn(CC)c2cc(N3CCN(C(=O)c4ccco4)CC3)c(F)cc2c1=O	1	98*	20	0.065*	97*	100*	88*	101*
CCN(CC)c1ccc(C(=O)NNC(=O)CCl)cc1	0	2	6	·	-1	·	·	·
C[n+]1cccc2c(Br)ccc([O-])c21	2	-4	2	0.65	1	·	·	·
CCCC(=C1c2ccccc2C(=O)N1c1ccccc1)c1ccc2[nH]ccc2c1	·	·	·	0.73	·	·	·	·
O=C(Cn1ccc(C(F)(F)F)n1)Nc1cccc(S(=O)(=O)N2CCCCC2)c1	5	24*	-1	0.65	35*	-5	-1	-2
O=C(N/N=C\c1ccc(F)cc1)c1ccc(Cn2cc(Br)c([N+](=O)[O-])n2)o1	9	33*	-1	·	36*	54*	5.8*	38*
C#C[C@]1(O)CCC2C3CCC4=CC(=O)CCC4C3CC[C@@]21CC (some centres undefined)	·	·	·	0.69	·	·	·	·
C#CCOCCOCCOCCNc1nc(N2CCN(C(=O)C(C(C)CC)n3cc(CCCCN)nn3)CC2)nc(N2CCN(C(=O)C(C(C)CC)n3cc(CCCN=C(N)N)nn3)CC2)n1 (centres undefined)	·	·	·	0.65	·	·	·	·
CCc1ccc(NC(=O)CC2C(=O)N(c3cccc(C)c3)C(=O)N2C2CC2)cc1 (centres undefined)	4	53*	-10	0.78	99*	0	0	-2
Cc1noc(NS(=O)(=O)c2ccc(NC(=O)C(F)(F)F)cc2)c1C	3	9	-12	0.7	15*	-1	3	2
CCOc1ccc(NC(=O)c2cc3ccccc3cc2O)cc1	5	0	-4	0.68	2	·	·	·
COC(=O)c1sc2ccccc2c1N	2	21*	1	0.7	35*	2	-1	-1
N#CC(=C1C(=O)Nc2ccc(Br)cc21)c1ccccn1	·	·	·	0.68	·	·	·	·

Screening data (PubChem)
